{"source": "PubChem BioAssay AID504467", "about": "(National Center for Advancing Translational Sciences (NCATS), 2011)", "note": "In all, about 330,000 compounds went through this assay and about 7,700 (2.3%) were called active. Where a call stands in place of a potency, no number is given. About 26% were inconclusive and are not listed. The call rests on the fitted dose curve; in most records, active means well fitted inhibition curve with a large enough effect; inconclusive means small, poorly fitted or top-dose-only effect, or effect the other way; inactive means flat fitted curve, though single readings scatter. This excerpt belongs to a sample that is enriched for actives. Potency means the concentration at half of the fitted maximal effect.", "data": [{"assay": "qHTS screen for small molecules that inhibit ELG1-dependent DNA repair in human embryonic kidney (HEK293T) cells expressing luciferase-tagged ELG1; further: nearly all actives have a fitted effect of over 55% in size", "conditions": "HEK293T ELG1-luciferase reporter, luminescence, 16 h, DNA damage induced by 5-fluorouridine; series mostly up to 46.1 µM", "how_it_was_run": "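Cells (2,000 per well) received 5-fluorouridine plus test compound or DMSO and were incubated 16 hr at 37 °C, 5% CO2. Luciferase activity was read by luminescence 30 min after ONE-Glo addition; signal suppression marked inhibition of damage-induced ELG1 function.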", "values": [{"smiles": "CCOCC(=O)Nc1sc2c(c1C(=O)OCC)CCCC2", "Potency": "inactive"}, {"smiles": "COc1ccc(S(=O)(=O)N(C)C[C@H]2Oc3c(NC(=O)Nc4ccc5c(c4)OCO5)cccc3C(=O)N([C@H](C)CO)C[C@@H]2C)cc1", "Potency": "11.6 µM (active)"}, {"smiles": "COCCCNC(=O)CNC(=O)c1nn(-c2ccc(OC)cc2)c(=O)c2ccccc12", "Potency": "inactive"}, {"smiles": "COc1ccc(S(=O)(=O)N2CCCCC2)cc1NC(=O)c1cc([N+](=O)[O-])ccc1N1CCOCC1", "Potency": "inactive"}, {"smiles": "CCCOc1ccc(C2=CSC3=NCCN23)cc1Cl", "Potency": "inactive"}, {"smiles": "CC1CCCCC1NCC(=O)Nc1ccccc1C(=O)Nc1ccccc1", "note": "(centres undefined)", "Potency": "inactive"}, {"smiles": "C=CCn1c(SCC(=O)NCc2ccccc2)nnc1-c1cc(Br)ccc1O", "Potency": "13 µM (active)"}, {"smiles": "O=C(CN1CCCCCC1)N1c2ccccc2Sc2ccc(C(F)(F)F)cc21", "Potency": "inactive"}, {"smiles": "CC(=O)Nc1ccc(S(=O)(=O)NCC(=O)OCC(=O)c2ccc[nH]2)cc1", "Potency": "inactive"}, {"smiles": "C=CCC[C@@H](Cc1ccc(F)cc1)C(=O)O[C@H](CNC(=O)[C@H](CC=C)CC(=O)N(CCO)Cc1ccccc1)c1ccccc1", "Potency": "20.6 µM (active)"}, {"smiles": "Cc1cccc(N2CCC(NCc3c(C(=O)N4CCCCC4)nc4c(C)cccn34)CC2)c1", "Potency": "25.9 µM (active)"}, {"smiles": "COc1ccc(CCN(C)C(=O)C2CCCN(Cc3ccc(OC)c(OC)c3)C2)cc1OC", "note": "(centres undefined)", "Potency": "inactive"}, {"smiles": "C=C(C)COc1ccc(-c2nc(N)ncc2-c2ccccc2OC)c(O)c1", "Potency": "inactive"}, {"smiles": "CC(C)(C)OC(=O)Nc1ccc([C@@H](NC(=O)OC(C)(C)C)C(=O)OC(C)(C)C)cc1", "Potency": "inactive"}, {"smiles": "CCOc1ccc(NC(=O)c2cc(C)nc3ccccc23)cc1", "Potency": "inactive"}, {"smiles": "Cn1c(SCC(=O)N/N=C/c2ccc(O)c(O)c2)nc2ccccc21", "Potency": "inactive"}, {"smiles": "Cc1cc(C)c2nc(N(CCN(C)C)C(=O)/C=C/c3cccs3)sc2c1", "Potency": "inactive"}, {"smiles": "COc1ccc2cc(S(=O)(=O)Nc3ccccn3)ccc2c1", "Potency": "inactive"}, {"smiles": "O=C(/C=C/c1ccccc1)c1ccccc1O", "Potency": "inactive"}, {"smiles": "CCc1nnc(NC(=O)C2CCN(C(=O)c3ccccc3C)CC2)s1", "Potency": "inactive"}, {"smiles": "Clc1ccc(C[n+]2cc(-c3ccccc3)n3c2CCC3)cc1", "Potency": "2.91 µM (active)"}, {"smiles": "COc1ccc(-c2c(C#Cc3ccsc3)c3cc(-c4ccc(CN5CCOCC5)cc4)ccc3n2C)cc1", "Potency": "inactive"}, {"smiles": "O=C1CCC/C=C/C[C@@H](CC(=O)N(CCO)Cc2ccccc2)C(=O)NC[C@H](c2ccccc2)O1", "Potency": "inactive"}, {"smiles": "CC(Oc1ccc2c(-c3ccccc3)cc(=O)oc2c1)C(=O)NC(Cc1c[nH]c2ccccc12)C(=O)O", "note": "(centres undefined)", "Potency": "inactive"}, {"smiles": "CC(CCc1ccccc1)NC(=O)c1cnc(Cl)c(Cl)c1", "note": "(centres undefined)", "Potency": "inactive"}, {"smiles": "CCOc1ccc(N(C)Cc2cc(=O)oc3ccc(OC)cc23)cc1", "Potency": "16.4 µM (active)"}, {"smiles": "COc1cccc(OC)c1C(=O)Nc1ccc(Cc2ccncc2)cc1", "Potency": "inactive"}, {"smiles": "CCCNS(=O)(=O)c1ccc(CCC(=O)N2CCCC2)cc1", "Potency": "inactive"}, {"smiles": "COc1ccc(CCNc2nc3ccc(C)cc3n3cnnc23)cc1OC", "Potency": "inactive"}, {"smiles": "O=C(NCCc1ccc(F)cc1)c1ccc(S(=O)(=O)N2CCCCC2)cc1", "Potency": "inactive"}, {"smiles": "Cc1cc(Br)ccc1NC(=O)c1sc2ncn(CC(=O)N3CCN(c4ccccn4)CC3)c(=O)c2c1C", "Potency": "inactive"}, {"smiles": "CN1CCN(c2nc(Nc3ccc(O)cc3)nc3ccccc23)CC1", "Potency": "inactive"}, {"smiles": "Cc1cccc(NC(=O)CSc2nc3[nH]ncc3c(=O)[nH]2)c1", "Potency": "inactive"}, {"smiles": "CN(c1ccccc1)S(=O)(=O)c1ccc(Cl)c(C(=O)OCC(=O)NCc2ccco2)c1", "Potency": "inactive"}, {"smiles": "Cc1ccc(Oc2ccc(N)cc2)cc1", "Potency": "inactive"}, {"smiles": "CCCN(CCC)CCCNC(=O)CNC(=O)c1nn(-c2ccc(OC)cc2)c(=O)c2ccccc12", "Potency": "inactive"}, {"smiles": "Cc1cccc2cc(CN(Cc3cccs3)C(=S)NCc3ccco3)c(=O)[nH]c12", "Potency": "20.6 µM (active)"}, {"smiles": "Cc1ccc(S(=O)(=O)N2CCC(C)CC2)cc1C(=O)NCc1ccccn1", "Potency": "inactive"}, {"smiles": "CCOC(=O)C1=C(c2ccc(OC)cc2)C(=O)c2ccccc2C1=O", "Potency": "2.91 µM (active)"}, {"smiles": "Cc1ccc(NC(=O)N2CCC(c3nc4c(nnn4Cc4c(F)cccc4Cl)c(=O)[nH]3)CC2)cc1", "Potency": "18.4 µM (active)"}, {"smiles": "COc1cc(C(=O)NCCOC(=O)c2cccc(N(C)C)c2)cc(OC)c1OC", "Potency": "11.6 µM (active)"}, {"smiles": "CC(/C=C/c1ccco1)=N/NC(=O)C1COc2ccccc2O1", "note": "(centres undefined)", "Potency": "inactive"}, {"smiles": "COc1ccc(OCCCON2C(=O)c3ccccc3C2=O)cc1", "Potency": "inactive"}, {"smiles": "Cc1nc2sc(C(=O)c3ccccc3)c(N)c2c2c1CCCC2", "Potency": "inactive"}, {"smiles": "O=C(c1cccc(F)c1)N1CCN(c2ccc([N+](=O)[O-])c(N3CCCCC3)c2)CC1", "Potency": "inactive"}, {"smiles": "CN(CC(=O)Nc1ccc(F)cc1)CC(=O)N1CCCCC1", "Potency": "inactive"}, {"smiles": "COc1ccc(NC(=O)CN(C)C(=O)c2ccc(COc3ccccc3)o2)cc1", "Potency": "inactive"}, {"smiles": "CN(C)S(=O)(=O)c1ccc(N2CCCC2)c(C(=O)Nc2ccc(Br)cc2F)c1", "Potency": "inactive"}, {"smiles": "COc1ccc(CCNC(=O)C(=O)Nc2ccc3nc4n(c(=O)c3c2)CCCCC4)cc1OC", "Potency": "20.6 µM (active)"}]}]}
